Measurements: PubChem BioAssay (NCATS)
Results filed as inconclusive are left out. Active and inactive are the calls of the source. Calls follow the shape of the dose curve; as a rule, active = well fitted curve in the direction sought with a large enough effect; inconclusive = small, poorly fitted or top-dose-only effect, or another doubt; inactive = no such curve, though single readings can be large; an effect the other way counts as inactive or inconclusive.

Tests used:
[1] = Cell Viability - LYMP2-001 (AID 921); also: series mostly up to about 92 µM; nearly all actives have a fitted effect of over 70% in size
Outline: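 Human lymphoblastoid LYMP2-001 cells, 2500 per well, in complete medium, treated 24 h at 37 C. Viability from cellular ATP by CellTiter-Glo luminescence; AC50 from Hill-equation fits of qHTS concentration-response.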

[2] = MultiTox-Fluor Cytotoxicity Assay - LYMP1-001 - Dead Cells (AID 946)
Outline: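 In this qHTS, 15 uM tetraoctylammonium bromide defined 100% and DMSO defined basal activity. Lymphoblastoid cells (LYMP1-001, 2500 per well) received compound for 16 hr at 37 C before a fluorogenic dead-cell substrate readout at 485/520 nm.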

[3] = MultiTox-Fluor Cytotoxicity Assay - LYMP1-001 - Live Cells (AID 947)
[4] = Cell Viability - LYMP1-002 - Assay at 16 hr (AID 948)
Outline: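 LYMP1-002 human lymphoblastoid cells, 2500/well, were treated with compounds for 16 hr at 37 C in complete medium. Viability was read as intracellular ATP by CellTiter-Glo luminescence, and AC50 was derived from a Hill fit to concentration-response data.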

[5] = MultiTox-Fluor Cytotoxicity Assay - LYMP1-002 - Dead Cells (AID 960); also: nearly all actives have a fitted effect of over 60% in size
Outline: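 Human lymphoblastoid cells (LYMP1-002), 2500/well in complete medium, were exposed to compounds for 16 hr at 37 C. Dead-cell protease activity was read as bis-AAF-R110 fluorescence (Ex/Em 485/520), normalized to DMSO and 15 uM tetraoctylammonium bromide; AC50 from Hill fits.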

[6] = MultiTox-Fluor Cytotoxicity Assay - LYMP1-003 - Dead Cells (AID 961); also: nearly all actives have a fitted effect of over 70% in size
Outline: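 Acute toxicity is scored as increased dead-cell protease activity in human lymphoblastoid LYMP1-003 cells after 16 h compound exposure in complete culture medium. Activity is normalized to DMSO basal and 15 uM tetraoctylammonium bromide as full response.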

[7] = MultiTox-Fluor Cytotoxicity Assay - LYMP1-003 - Live Cells (AID 962);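 also: cytotoxic hits lower the live-cell protease signal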
Outline: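 LYMP1-003 human lymphoblastoid cells (2500/well) in complete medium were preincubated 5 hr at 37 C, then exposed to compounds for 16 hr at 37 C. Live-cell protease cleavage of GF-AFC read by fluorescence (Ex/Em 405/510); AC50 from Hill fits.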

[8] = Cell Viability - LYMP1-003 - Assay at 24 hr (AID 963)
Outline: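 Human lymphoblastoid LYMP1-003 cells (2500/well) were rested 5 hr at 37 C, then exposed to compounds in complete medium for 24 hr at 37 C. Cellular ATP was quantified by CellTiter-Glo luminescence, and AC50 values came from Hill fits of concentration-response data.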

[9] = Cell Viability - LYMP1-003 - Assay at 40 hr (AID 964); also: series mostly up to about 92 µM; nearly all actives have a fitted effect of over 60% in size
Outline: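 Human lymphoblastoid LYMP1-003 cells, 2500/well in complete medium, rested 5 hr at 37 C, then exposed to compounds for 40 hr at 37 C. Viability read as intracellular ATP by CellTiter-Glo luminescence; AC50 from Hill fits of concentration-response data.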

[10] = Cell Viability - LYMP2-003 (AID 965);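 also: cells exposed to compounds for 24 h before reading; nearly all actives have a fitted effect of over 50% in size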
Outline: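 Human lymphoblastoid LYMP2-003 cells, 2500/well, exposed to compounds for 24 h at 37 C in complete medium. Viability read as intracellular ATP by CellTiter-Glo luminescence; AC50 from Hill-equation fits of qHTS concentration-response data.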

[11] = Cell Viability - LYMP2-004 (AID 966); also: nearly all actives have a fitted effect of over 65% in size
Outline: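 Human lymphoblastoid cells (2500/well) in complete medium were treated with compounds for 24 hr at 37 C, then intracellular ATP was measured by CellTiter-Glo luminescence. AC50 values came from Hill-equation fits of concentration-response data.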

[12] = Cell Viability - LYMP2-005 (AID 967); also: series mostly up to about 92 µM
Outline: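 Human lymphoblastoid LYMP2-005 cells, 2,500 per well in complete medium, rested 5 h at 37C then compound-treated 24 h at 37C. Intracellular ATP read by CellTiter-Glo luminescence after 30 min at room temperature; AC50 from Hill-equation fits of concentration-response data.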

[13] = Cell Viability - LYMP2-009 (AID 968); also: series mostly up to about 92 µM; nearly all actives have a fitted effect of over 55% in size
[14] = Cell Viability - LYMP2-011 (AID 969); also: nearly all actives have a fitted effect of over 60% in size
Outline: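 Human lymphoblastoid cells (2500/well) were plated in complete medium, preincubated 5 hr at 37 C, then exposed to compounds for 24 hr at 37 C. Intracellular ATP was read by CellTiter-Glo luminescence, and AC50 came from Hill-equation concentration-response fits.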

[15] = Cell Viability - LYMP2-013 (AID 970); also: series mostly up to about 92 µM; nearly all actives have a fitted effect of over 55% in size
Outline: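 Human lymphoblastoid cells, 2500/well, were preincubated 5 hr at 37 C, then treated with compounds for 24 hr at 37 C in complete medium. Intracellular ATP was read by CellTiter-Glo luminescence; AC50 from Hill-equation fits of concentration-response data.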

[16] = Cell Viability - LYMP2-015 (AID 971); also: nearly all actives have a fitted effect of over 55% in size
Outline: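 Human lymphoblastoid cells (2500/well) in complete medium were preincubated 5 hr at 37 C, then compound-treated 24 hr at 37 C. Intracellular ATP was read by CellTiter-Glo luminescence after 30 min at room temperature; AC50 came from Hill-equation concentration-response fits.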

[17] = Cell Viability - LYMP2-017 (AID 972); also: series mostly up to about 92 µM; nearly all actives have a fitted effect of over 55% in size
Outline: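 Human lymphoblastoid cells (2500/well) were seeded in complete medium, held 5 hr at 37 C, then exposed to compounds for 24 hr at 37 C. Intracellular ATP was read by CellTiter-Glo luminescence after 30 min at room temperature, with AC50 values from Hill-equation fits.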

[18] = Cell Viability - LYMP2-019 (AID 973); also: nearly all actives have a fitted effect of over 55% in size
Outline: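 Human lymphoblastoid cells were seeded at 2500 cells/well, preincubated 5 hr at 37 C, then exposed to compounds for 24 hr at 37 C in complete medium. Intracellular ATP was measured by CellTiter-Glo luminescence; AC50 from Hill fits.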

[19] = Cell Viability - LYMP2-021 (AID 974)
Outline: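 Human lymphoblastoid cells (2500/well) were preincubated 5 hr at 37 C, then exposed to compounds for 24 hr at 37 C in complete medium. Intracellular ATP was read by CellTiter-Glo luminescence; AC50 came from Hill-equation fits of concentration-response data.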

[20] = Cell Viability - LYMP2-023 (AID 975)
Outline: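 Human lymphoblastoid cells (2500/well) were preincubated 5 hr at 37 C, then exposed to compounds for 24 hr at 37 C in complete medium. Cellular ATP was read by CellTiter-Glo luminescence, and AC50 came from Hill-equation fits.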

[21] = Cell Viability - LYMP2-025 (AID 976); also: series mostly up to about 92 µM
Outline: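 Human lymphoblastoid LYMP2-025 cells (2500/well) were pre-incubated 5 hr at 37 C, then treated with compounds for 24 hr at 37 C in complete medium. Viability was read as intracellular ATP by CellTiter-Glo luminescence; AC50 from Hill fits.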

[22] = Cell Viability - LYMP2-002 (AID 977);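 also: series mostly up to about 92 µM; compound exposure lasted 24 h at 37 °C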
Outline: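 Cytotoxicity is scored as concentration-dependent loss of cellular ATP in a human lymphoblastoid line after 24 hr compound treatment at 37 C. AC50 is obtained by modelling concentration-response data with the Hill equation.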

Measured: Potency

CCCOC(=O)c1ccccc1C(=O)OCCC
inactive: [1] | [2] | [3] | [4] | [5] | [6] | [7] | [8] | [9] | [10] | [11] | [12] | [13] | [14] | [15] | [16] | [17] | [18] | [19] | [20] | [21] | [22]
